# Data: the supplement of paper PMC11482750
# ± gives the standard deviation of the averaged measurements.
# Compound: CCCCCC(C)=O [2-heptanone]
# Experiment: control-subtracted net OSN firing rate; higher = stronger neuronal activation
# Details: odorant dilution (vol/vol): 1/100
# Protocol: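 Single sensillum recordings from olfactory sensory neurons. The neurons sit in the maxillary palp or antennal sensilla of D. melanogaster (wild type, mutants, or at1 empty-neuron lines expressing Or42a homologs or the A181D S307P mutant) and of four Scaptomyza species. Each odorant was given as a 1 s pulse from 20 µl loaded on filter paper at 1:100 vol/vol, diluted in mineral oil (γ-hexalactone in DMSO). Spikes were counted in a 0.5 s window starting 0.2 s after onset, background was subtracted, the count was doubled, and the mean solvent-control response was subtracted.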
row,Target,control-subtracted net OSN firing rate
1,Canton-S (D. melanogaster) pb3a,5.67 ± 5.5 spikes/s
2,S. montana pb3a-like,97.3 ± 25 spikes/s
3,S. montana pb2b-like,8 ± 10 spikes/s
4,Canton-S (D. melanogaster) pb1b,-10 ± 9.1 spikes/s
5,S. flava pb3b-like,-8.67 ± 26 spikes/s
6,S. montana pb3b-like,-2 ± 6.5 spikes/s
7,S. pallida pb1b-like,-9 ± 13 spikes/s
8,S. montana pb1a-like,64.7 ± 19 spikes/s
9,S. flava pb2b-like,-1 ± 14 spikes/s
10,Canton-S (D. melanogaster) pb2a,3.71 ± 7.3 spikes/s
11,S. flava pb1a-like,104 ± 19 spikes/s
12,S. pallida pb2a-like,7.67 ± 6.6 spikes/s
13,S. pallida pb3b-like,-7.67 ± 13 spikes/s
14,S. hsui pb3a-like,148 ± 31 spikes/s
15,S. flava pb1b-like,-22 ± 27 spikes/s
16,S. hsui pb2a-like,8.67 ± 6.3 spikes/s
17,S. hsui pb1b-like,-8.33 ± 8 spikes/s
18,S. hsui pb2b-like,8.67 ± 16 spikes/s
19,S. flava pb2a-like,7.33 ± 3.7 spikes/s
20,S. montana pb1b-like,-12.3 ± 22 spikes/s
21,S. pallida pb2b-like,26.3 ± 7.8 spikes/s
22,S. montana pb2a-like,7 ± 13 spikes/s
23,Canton-S (D. melanogaster) pb1a,161 ± 48 spikes/s
24,S. flava pb3a-like,133 ± 40 spikes/s
25,S. hsui pb3b-like,-6.67 ± 5.9 spikes/s
26,Canton-S (D. melanogaster) pb2b,0.286 ± 11 spikes/s
27,S. hsui pb1a-like,136 ± 22 spikes/s
28,S. pallida pb1a-like,95.7 ± 29 spikes/s
29,S. pallida pb3a-like,115 ± 19 spikes/s
30,Canton-S (D. melanogaster) pb3b,16.3 ± 24 spikes/s
